Our source for the Potency and activity change, negative = inhibition values is PubChem BioAssay (NCATS).

Records with an inconclusive call do not appear. Values without a mark were called inactive. Active and inactive are the calls of the source. Calls follow the shape of the dose curve; as a rule, active = well fitted curve in the direction sought with a large enough effect; inconclusive = small, poorly fitted or top-dose-only effect, or another doubt; inactive = no such curve, though single readings can be large; an effect the other way counts as inactive or inconclusive.

In assay [1] the test system is Zika virus NS2B-NS3 protease. Put plainly: Primary screen GU AMC qHTS for Zika virus inhibitors (AID 1347154).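 Also: 0% = no-inhibitor control and -100% = no-enzyme control; nearly all actives have a fitted effect of over 70% in size.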 The essentials: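 Unlinked Zika NS2B hydrophilic domain/NS3 protease domain noncovalent complex (25 nM final) in 10 mM Tris-HCl pH 8.0, 0.01% Tween 20, with AMC peptide substrate. Fluorescence (ex 340, em 450 nm) change over 15 min, room temperature; percent inhibition fitted to 4-parameter Hill equation.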
In general terms: Quantitative high-throughput screening tests each substance at several concentrations.

Assay [2] can be described thus: Primary qHTS for small molecule stabilizers of the endoplasmic reticulum resident proteome: Secreted ER Calcium Modulated Protein (SERCaMP) assay (AID 1508630). Also: % is scaled to controls: 0 for no effect and ±100 for the full control effect. The essentials: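 The SH-SY5Y reporter protocol was run at 3 concentrations up to 38.3 uM (primary) or 11 concentrations (follow-up): 16 h compound, 100 nM thapsigargin for 4 h, then extracellular luciferase luminescence.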

Consider `N[C@](CC1c2ccccc2Oc2ccccc21)(C(=O)O)[C@H]1C[C@@H]1C(=O)O`, for which the Potency result in assay [1] and in assay [2] was “inactive” throughout.
For `CC1=C(/C=C/C(C)=C/C=C/C(C)=C\CO)C(C)(C)CCC1`, the Potency entry in assay [1] and in assay [2] was “inactive” each time.
`O=C(O)c1ccncc1`: the Potency result in assay [1] and in assay [2] was “inactive” each time.
As for H-LVVYPWTQR-OH, the activity change, negative = inhibition is 5.8% [at 6.83 µM] in assay [1] and 18.2% [at 3.88 µM] in assay [2].
For `CC(C)C(NS(=O)(=O)c1ccc(-c2ccc(Br)cc2)cc1)C(=O)O` (stereo unspecified), the Potency result in assay [1] and in assay [2] was “inactive” throughout.
Take `C[C@H](CCC(=O)NCCS(=O)(=O)O)C1CC[C@H]2C3CC[C@@H]4C[C@H](O)CC[C@]4(C)C3C[C@H](O)[C@]12C` (stereo partly specified): the Potency entry in assay [1] and in assay [2] was “inactive” in each case.
Consider `NC(C(=O)O)C(CC(=O)O)c1ccc(Cl)cc1` (stereo unspecified), for which the Potency result in assay [1] and in assay [2] was “inactive” in each case.
Regarding `CC(O)[C@@H](N)C(=O)O` (stereo partly specified), the Potency result in assay [1] and in assay [2] was “inactive” throughout.
Consider `NC(C(=O)O)c1cc(O)cc(O)c1` (stereo unspecified), for which the Potency entry in assay [1] and in assay [2] was “inactive” each time.
Consider `CC(=O)OCOC(=O)CN(CC(=O)OCOC(C)=O)c1ccccc1OCCOc1ccccc1N(CC(=O)OCOC(C)=O)CC(=O)OCOC(C)=O`, for which the Potency result in assay [1] and in assay [2] was “inactive” in each case.
For the compound `COC(=O)/C=C/c1cccc(N(Cc2ccc(-c3ccc(N(C)C)cc3)cc2)C(=O)C2CCCCC2)c1`, the Potency entry in assay [1] and in assay [2] was “inactive” in each case.
In the case of `CC(N)CCCP(=O)(O)O` (stereo unspecified), the Potency entry in assay [1] and in assay [2] was “inactive” in each case.
Turning to `CCCCC/C=C\C/C=C\C/C=C\C/C=C\CCCC(=O)O[C@H](COCCCCCCCCCCCCCCCC)COP(=O)([O-])OCC[N+](C)(C)C`, the activity change, negative = inhibition in assay [1] is 13.2% [at 6.83 µM]; in assay [2], -11.5% [at 3.88 µM].
For the compound `CCCCC/C=C\C\C=C/C=C/C=C/[C@@H](SCC(NC(C)=O)C(=O)O)[C@@H](O)CCCC(=O)O` (stereo partly specified), the results for the activity change, negative = inhibition in assay [1] and in assay [2] were 13.7% [at 0.59 µM] and -5.72% [at 0.478 µM], respectively.
Regarding `NCCNC(=O)Cc1ccc(NC(=O)Cc2ccc(Nc3ncnc4c3ncn4[C@@H]3O[C@H](CO)[C@@H](O)[C@H]3O)cc2)cc1`, the Potency result in assay [1] and in assay [2] was “inactive” throughout.
In the case of `Nc1ccccc1C(=O)C[C@H](N)C(=O)O`, the Potency entry in assay [1] and in assay [2] was “inactive” each time.
In the case of `CCCCC(C)(C)[C@H](O)/C=C/[C@H]1[C@H](O)CC(=O)[C@@H]1C/C=C\CCCC(=O)O`, the values for the activity change, negative = inhibition in assay [1] and in assay [2] were 5.54% [at 6.83 µM] and 8.87% [at 3.88 µM], respectively.
`Cc1ccc2c(c1)C(=O)C1(O)CCN(c3ccccc3)C1=N2` (stereo unspecified): the Potency entry in assay [1] and in assay [2] was “inactive” each time.
Regarding `CN(C)C(=O)n1nnnc1Cc1ccc(-c2ccccc2)cc1`, the Potency entry in assay [1] and in assay [2] was “inactive” each time.
Consider `COc1cc2ncnc(Nc3ccc(Cl)cc3F)c2cc1OC`, for which the Potency result in assay [1] and in assay [2] was “inactive” each time.
Turning to `CCC(N)(C(=O)O)c1ccc(C(=O)O)cc1` (stereo unspecified), the Potency entry in assay [1] and in assay [2] was “inactive” each time.
In the case of `CNC(=O)[C@H]1O[C@@H](n2cnc3c(N)ncnc32)[C@H](O)[C@@H]1O`, the Potency result in assay [1] and in assay [2] was “inactive” in each case.
With `N[C@@H](Cc1cc(I)c(Oc2ccc(O)cc2)c(I)c1)C(=O)O`, the Potency entry in assay [1] and in assay [2] was “inactive” each time.
